Experimental data taken from publication PMC10163288.
Only a sample is shown. The hit rate among all sequences tested is not known here.

B1: il2ra_site2_2erj_sap_27_mot_HHH_b1_06697_000000025_0001_41_54_H_._HHH_b2_06097_0001_0000200013_0000001_0_0001 (protein)
chain: SSSSDKLRELYKLAVELMRLVAEGDEERFEEVAEEVRKLVEELDSRTAREILEALERKIKSSSSS
B2: il2ra_site2_3nfp_sap_22_mot_ems_3hM_1278_af2_000000151_0001_43_60_H_._HHH_b2_04893_0001_0000100005_0000001_0_0001 (protein)
chain: SSSSSEELEELIEQARELLEEGDKYEAAQVVLRASRLALELNDPEAARRILELFEEIQRTSSSSS
B3: il2ra_site2_3nfp_sap_18_mot_7f6a3539c8daa08639e4cdbcc6f77908_0001_af2_000000032_0001_16_31_H_._HHH_b1_04314_af2_0001_0000300027_0000001_0_0001 (protein)
chain: SSSSDKSEEYLRIALELLEEAIKAGDEEAARSHLEVAKAAAESHNDEEVEERLEELEELLSSSSS
B4: il2ra_site2_2erj_sap_12_mot_HHH_b1_05666_000000037_0001_42_55_H_._HHH_b2_06677_0001_0000400020_0000001_0_0001 (protein)
chain: SSSSDERLHELYKLANELLRLEFEGDEERIEELLQRVRELAEELKSDAARELVERVEKKLSSSSS
B5: il2ra_site1_1z92_normal_mot_HHH_b2_05027_000000150_0001_42_56_H_._HHH_b2_03014_0001_0000400026_0000001_0 (protein)
chain: SSSSSSSEEWLEELVELVIKRSDDPEEQEELRRLLEELREEGDPELWLELAQLLIEIASSSSSSS
B6: il2ra_site1_3nfp_sap_17_mot_HHH_b1_06312_000000077_0001_1_18_H_._HHH_b1_02603_af2_0001_0000500014_0000001_0_0001_af2pred_0001_af2pred_1 (protein)
chain: SSSSDVEEFLEEIKEELREALEKGDARLAARIFKEASKKLREKGNPELAEELYEFLRKLISSSSS
B7: il2ra_site2_2erj_sap_25_mot_HHH_b1_02841_000000060_0001_43_57_H_._HHH_b1_02445_af2_0001_0000300014_0000001_0_0001 (protein)
chain: SSSSDTEERVEEVLEEARKAYEEGDLHEVYRLAVEAMRIASENNDQEALELVLRFIEELSSSSSS
B8: il2ra_site1_2b5i_sap_8_mot_HHH_b1_04517_000000040_0001_39_52_H_._HHH_b2_05314_0001_0000400027_0000001_0_0001_af2pred_dldesign_0_af2pred (protein)
chain: SSSDPKALAETAAAIVEELEEKYNLNLEQSAVLERLAVELVWKGVSPEEIRRRLEALAKELSSSS
B9: il2ra_site1_1z92_normal_mot_01209686ea234b34325f918445e6eade_0001_af2_000000154_0001_18_33_H_._HHH_b1_01021_0001_0000100004_0000001_0_af2pred_0001_1_af2pred_swa … (protein)
chain: SSSSSDELEEFIEELVKELGLDEEAKETLERLLEKLQEQGVSERAIRRALERMARRMRGSSSSSS
B10: il2ra_site2_3nfp_sap_11_mot_HHH_b1_00882_af2_000000293_0001_1_18_H_._HHH_b1_01194_af2_0001_0000300012_0000001_0_0001 (protein)
chain: SSSSSSSLYELLQEAVEAAKNGNPEEAKEILEQALEEAREAGDEEAEHFIEWFIKAVRSSSSSSS
B11: il2ra_site2_2erj_normal_mot_HHH_b1_04373_af2_000000118_0001_18_33_H_._HHH_b2_00961_af2_0001_0000900028_0000001_1 (protein)
chain: SSSSSDEEEVERRVRELLEEAEKVDLEEAYKLAVEALHLAAENRDPELLRLILEWVEKHSSSSSS
B12: il2ra_site2_3nfp_sap_15_mot_HHH_b1_02990_000000128_0001_41_58_H_._HHH_b1_03794_0001_0000400021_0000001_0_0001 (protein)
chain: SEAEEIIKLIAELLGTPPERVRERVEDAAEIVNRPPEEAAAYLLAQVALELGDPELEKEAKRLSR
B13: il2ra_site2_2erj_sap_28_mot_HHH_b1_08185_000000106_0001_41_55_H_._HHH_b2_03845_af2_0001_0001200037_0000001_0_0001 (protein)
chain: SSSSDEEEERLEELVERAERLLKEGNPEEAWEVLREAATLAWELGDEEIWSRLSKLTAEVASSSS
B14: il2ra_site1_1z92_normal_mot_54e474eed2d0515e81978198f0f96ec2_0001_000000202_0001_15_30_H_._8eb524b276bbb897fd8f0cca34c37a2d_0001_af2_0001_0000300018_0000001_0_a … (protein)
chain: DVEEEIEEALKELGVPPEEIKVVKRDFRLAREAGIPPEQVLRALINAARASGDEELTEALELVLK
B15: il2ra_site1_3nfp_normal_mot_e80b558ee5422d85aa46efdc370d0602_0001_af2_000000114_0001_54_65_H_._HEEHE_2247_0002_0000400019_0000001_0_af2pred_0001_af2pred (protein)
chain: DRQEILQEDAELISKVAGVTSVHVEVENGHVTVTVEADNRRARALLRILREAAKIAGLEVEITIE
B16: il2ra_site2_2erj_normal_mot_HHH_b1_02757_000000121_0001_41_57_H_._HHH_b1_02256_0001_0000700046_0000001_0_af2pred_0001_af2pred (protein)
chain: SSSSSSSVEEEVKELLEQAKHIPDIREALKVLEEADRLALENDNEELLELITRVLRELSSSSSSS
B17: il2ra_site2_2erj_normal_mot_HHH_b2_04744_000000294_0001_42_58_H_._HHH_b1_07967_af2_0001_0000500022_0000001_0 (protein)
chain: SSSSDEEERLEELLKELEELSRKRDFHRFAEVFSEILELVEENNDEEAALIAFRIMREHFGSSSS
B18: il2ra_site1_2b5i_normal_mot_f5ff40796168375b462bec8614a1db4a_0001_1_000000138_0001_53_65_H_._HHH_b2_01775_0001_0000500027_0000001_0_af2pred_dldesign_0_af2pred (protein)
chain: SSSSSSEKRELIQALIDEAKKEEDKRLAKRLLLLALRLARKHNDEELIAEIEALLKELESSSSSS
B19: il2ra_site2_2erj_sap_16_mot_HHH_b2_07792_af2_000000252_0001_18_34_H_._HHH_b1_07975_af2_0001_0000200006_0000001_0_0001 (protein)
chain: SSSSSDTEEEVEELLEQAKRITDLREVYRLAVEALHLAARVQDPELQRLVAEVVEELSRSSSSSS
B20: il2ra_site2_2erj_sap_19_mot_HHH_b2_01275_af2_000000073_0001_23_39_H_._HHH_b1_01063_af2_0001_0000200019_0000001_0_0001 (protein)
chain: SSSSDKLRELYELAVEVLRAVARGDEEEAERLLEEAKELAEELDSPNAREALENNKRLLKSSSSS
B21: il2ra_site2_2erj_sap_14_mot_HHH_b2_01204_af2_000000056_0001_19_34_H_._HHH_b2_03878_0001_0000200011_0000001_0_0001 (protein)
chain: SSSSDWLHELYELASEITRLLAEGDPEEARRLLEELEELAEENDSPNAEEIVERLEKKIESSSSS
B22: il2ra_site1_2b5i_sap_14_mot_HHH_b2_01684_af2_000000128_0001_1_17_H_._HHH_b1_05605_0001_0000200010_0000001_0_0001_af2pred_dldesign_0_af2pred (protein)
chain: SSSSSSSSDRRALLEEANKAFQAGDVEALEALLERAEAAGWEKVARTIRKAIEALLESSSSSSSS
B23: il2ra_site1_2b5i_sap_9_mot_HHH_b2_02740_000000236_0001_1_21_H_._HHH_b1_02398_0001_0000300016_0000001_0_0001 (protein)
chain: SSSSDDELFHEIDELFREASRLFLNGNPEEAEKVLEKAIRLAEEGGDESTAEDLRRFLELLSSSS
B24: il2ra_site2_3nfp_sap_25_mot_HHH_b2_06150_000000217_0001_39_53_H_._HHH_b2_05014_af2_0001_0000300011_0000001_0_0001 (protein)
chain: DEVSEVIWRLREEGDPELAFLLFAVRADVLYKHDPELEEELEKLIELAERDPEKAKELAEELLRR
B25: il2ra_site2_2erj_normal_mot_HHH_b2_01353_af2_000000049_0001_23_39_H_._HHH_b1_04436_af2_0001_0000200013_0000001_0 (protein)
chain: SSSSDEIEELLEKAKELLEKGNPEEAEEVLRRASVAAFENRDHEAFAEIAELLRIVAELEASSSS
B26: il2ra_site1_1z92_sap_28_mot_HHH_b1_00661_af2_000000033_0001_38_50_H_._HHH_b2_00267_af2_0001_0000300009_0000001_0_0001_af2pred_0001_af2pred_1 (protein)
chain: PEELAEQAEELLKNGNPEEAEKVLRELAKELGNEEVFERDLEHAERNLGNPEQALLSLIKALSFV
B27: il2ra_site1_1z92_sap_12_mot_HHH_b2_04974_000000012_0001_1_17_H_._HHH_b1_06150_af2_0001_0000300041_0000001_0_0001_af2pred_dldesign_0_af2pred (protein)
chain: SSSSSSPYQRARDLILEINKARQAGDTEKFDELLAELEKLAKELESNTLLRFIEHARKELSSSSS
B28: il2ra_site2_2erj_normal_mot_HHH_b2_06912_000000039_0001_38_52_H_._HHH_b2_01292_0001_0000100004_0000001_0 (protein)
chain: SSSSSDKEESEKLAEEAHELILRNPERVEEIVEEFRRELEELNDPIAVRYLELVRRDVNSSSSSS
B29: il2ra_site2_3nfp_sap_24_mot_HHH_b1_03818_000000217_0001_1_20_H_._HHH_b1_04518_af2_0001_0000400014_0000001_0_0001 (protein)
chain: SEKDLIEMSLEMIKAHALLHGNEEVQEIVEELERLLEEAKRKNDEELREEVAERAAELIERVLES
B30: il2ra_site2_2erj_normal_mot_HHH_b2_00494_000000216_0001_41_54_H_._HHH_b1_07802_af2_0001_0000300011_0000001_0 (protein)
chain: SSSSNEELRRLYELADEALRLITEGNPEEAEKVLEEARELAERLNSENAREVVEFLEELLESSSS
B31: il2ra_site2_2erj_sap_21_mot_HHH_b2_00938_af2_000000099_0001_43_55_H_._HHH_b1_03152_af2_0001_0000100003_0000001_0_0001 (protein)
chain: SSSSLHEAFEIAVEAAAKISRLHREGNDEEAKRVFEEARERLEELGTENAREHLEHLFKALSSSS
B32: il2ra_site2_3nfp_normal_mot_HHH_b1_00660_af2_000000090_0001_40_57_H_._HHH_b1_02730_0001_0001000022_0000001_0 (protein)
chain: SSSSSDEEVRELLEQLRELIEKNDEEEFERLSREITNLAYELNNFELFALVQELRARFISSSSSS
B33: il2ra_site2_3nfp_normal_mot_HHH_b2_04451_000000238_0001_21_37_H_._HHH_b2_04195_af2_0001_0000200011_0000001_0 (protein)
chain: SSSSSEEEEVRELLEQARELLERGDPYEALELLAEASEIAAKLNNEELARLILELFEKVQKSSSS
B34: il2ra_site2_3nfp_normal_mot_HHH_b2_08209_000000146_0001_1_18_H_._HHH_b1_00160_0001_0000200018_0000001_0 (protein)
chain: SSSSSTEEERERVEELLEEAKEITDPEERKELLAEATQIAYEANDFELFALVADVVFELLSSSSS
B35: il2ra_site2_3nfp_sap_19_mot_HHH_b1_06699_000000048_0001_23_40_H_._ems_3hC_59_0001_0000100006_0000001_0_0001_af2pred_0001_af2pred (protein)
chain: SSSSSDAAEEAEELAEEARHVEDPEERERILRKAAELAYRARDHEVFAEIHLVIEELERSSSSSS
B36: il2ra_site1_3nfp_normal_mot_HHH_b2_08102_af2_000000255_0001_38_50_H_._HHH_b2_05157_0001_0000400017_0000001_0_af2pred_0001_af2pred (protein)
chain: SSSSDHLAREYTEWAKRRIRELLERGDEEAARRLLEKAKRSLEIAGDEEAVEELEKLYEELSSSS
B37: il2ra_site1_2b5i_normal_mot_HHH_b2_01040_af2_000000143_0001_42_56_H_._HHH_b1_04969_af2_0002_0000100009_0000001_0 (protein)
chain: SSSSSDEAEEAAREALELLRELLRVDEEEIKELLEEAHEKLEKLNDEALLKRVERLLRLLSSSSS

What follows are binders tested against il2ra, P01589 (assay: yeast display titration).
il2ra, P01589, sequence (P01589 whole entry): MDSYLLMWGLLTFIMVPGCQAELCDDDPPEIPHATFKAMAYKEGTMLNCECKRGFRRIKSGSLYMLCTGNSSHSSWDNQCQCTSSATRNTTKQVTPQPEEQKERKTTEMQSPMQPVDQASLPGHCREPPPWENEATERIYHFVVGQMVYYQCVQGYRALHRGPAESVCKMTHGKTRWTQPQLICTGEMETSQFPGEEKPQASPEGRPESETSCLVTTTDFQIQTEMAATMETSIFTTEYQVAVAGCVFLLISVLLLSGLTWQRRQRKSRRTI

Apparent Kd, inactive:
B1 no binding seen
B2 no binding seen
B3 no binding seen
B4 no binding seen
B5 no binding seen
B6 no binding seen
B7 no binding seen
B8 no binding seen
B9 no binding seen
B10 no binding seen
B11 no binding seen
B12 no binding seen
B13 no binding seen
B14 no binding seen
B15 no binding seen
B16 no binding seen
B17 no binding seen
B18 no binding seen
B19 no binding seen
B20 no binding seen
B21 no binding seen
B22 no binding seen
B23 no binding seen
B24 no binding seen
B25 no binding seen
B26 no binding seen
B27 no binding seen
B28 no binding seen
B29 no binding seen
B30 no binding seen
B31 no binding seen
B32 no binding seen
B33 no binding seen
B34 no binding seen
B35 no binding seen
B36 no binding seen
B37 no binding seen
